Inconclusive results are not listed. The source made the active and inactive calls. How the source made its calls, unless noted: active means hit-call score of the fitted dose curve at least 0.9, where 1 is the maximum; inconclusive means response in the unintended direction; inactive means score below 0.9.
test system: not listed separately; test: CCTE_Mundy_HCI_iCellGluta_NOG_NeuriteLength: CCTE's Neurite Outgrowth Assay in iCellGluta cells for Neurite Length, Mundy Lab (AID 2284318)
Outline: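 Automated high-content imaging of betaIII-tubulin (Alexa Fluor-488) and Hoechst-stained cells gave neurite length, normalized to the DMSO baseline.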

Row | SMILES | AC50 | outcome
1 | BrC1CC(Br)CC(Br)CC(Br)CC(Br)CC(Br)C1 (stereo not given) | 3.77 µM (active) | 
2 | CC(CNC(=S)[S-])NC(=S)[S-].[Zn+2] (stereo not given) | 13 µM (active) | 
3 | CC(=O)N[C@@H](CC(=O)O)C(=O)O |  | inactive
4 | CC(C)c1nn(C(=O)NC(C)(C)C)c(=O)n1N |  | inactive
5 | Cc1[nH]n(C)c(=O)c1C(=O)c1ccc(C(F)(F)F)cc1S(C)(=O)=O |  | inactive
6 | CCCCCC(C)(CC)C(=O)NC (stereo not given) |  | inactive
7 | C[C@@H]1CCO[C@H]2Cn3cc(C(=O)NCc4ccc(F)cc4F)c(=O)c(O)c3C(=O)N12 |  | inactive
8 | CCCCCC=C(C)C(CC)CCO (stereo not given) |  | inactive
9 | C[C@@H]1CC[C@@H](C(C)(C)O)[C@H](O)C1 |  | inactive
10 | CC(C)O |  | inactive

test system: Brachyury (BRA) Protein Expression, Deisenroth Lab, TBXT (gene 6862); test: CCTE_Deisenroth_DEVTOX-GLR_legacy_Bra: (Legacy) CCTE's DevTox GLR-Endo Assay Evaluation of Brachyury (BRA) Protein Expression, Deisenroth Lab (AID 2284329; active means hit-call score of the fitted dose curve at least 0.9, where 1 is the maximum; inactive means score below 0.9)
Outline: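 Human pluripotent RUES2-GLR line was exposed twice during 48 h differentiation to a 10-point series, 1 nM - 200 uM. Fraction of Bra-positive cells was scored by imaging against pluripotent baseline and fitted after 0.2% DMSO subtraction.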

Row | SMILES | outcome | AC50
11 | NC(=O)c1ccc(-c2nc(-c3ccc4c(c3)OCO4)c(-c3ccccn3)[nH]2)cc1 | inactive | 
12 | COc1ccc2[nH]c([S@@](=O)Cc3ncc(C)c(OC)c3C)nc2c1 |  | 67.9 µM (active)
13 | Oc1cc(O)c2c(c1)O[C@H](c1ccc(O)c(O)c1)[C@@H](O)C2 | inactive | 
14 | Nc1cccc2c1C(=O)N(C1CCC(=O)NC1=O)C2=O (stereo not given) | inactive | 
15 | c1cc(-c2cnn3cc(-c4ccc(OCCN5CCCCC5)cc4)cnc23)ccn1 |  | 20 µM (active)

From PubChem BioAssay (EPA / NIEHS)
